HSD17B inhib – qHTS Assay for Inhibitors of HSD17B4, hydroxysteroid (17-beta) dehydrogenase 4 | Potency, µM (top dose mostly 57.1 µM), without a hit: at the highest dose activity change, negative = inhibition, hits mostly inhibitors | 3-hydroxyacyl-CoA dehydrogenase type-2 (Homo sapiens), Q99714 | recombinant HSD17B10, NADH fluorescence kinetic | hit rate 7.6% among 75,000;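 note: the protocol describes HADH2 (HSD17B10) and not the HSD17B4 of the title; potency is the fitted concentration of half-maximal effect; % is set by controls: 0 for no effect and ±100 for the full control effect; nearly all actives have a fitted effect of over 70% in size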
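His-tagged E. coli-expressed HADH2 at 20 nM in 100 mM Tris-HCl pH 9.0 with 0.01 % Tween-20, preincubated 15 min with compound at room temperature. Reaction with 1 mM NAD+ and 90 uM beta-hydroxybutyryl coenzyme A; NADH fluorescence (360/450 nm) read kinetically over 4 min, last minus first point.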
A350 fluor – qHTS Assay for Spectroscopic Profiling in A350 Spectral Region; hit rate 11% among 59,000; AID 590, 2007; max dye-equivalent concentration, M; Compound autofluorescence, 340/450 nm, Alexa 350 dye-equivalents; active compounds read high; in the data active = max dye-equivalent concentration above about 10 nM; inconclusive = mostly about 1.1 nM to 9.6 nM
GBA mod – Glucocerebrosidase. AID 360, 2006. Potency, µM. hit rate 1.1% among 48,000. purified enzyme, resorufin glucoside fluorescence (screen aimed at inhibitors), 20 min. Lysosomal acid glucosylceramidase (Homo sapiens), P04062; in the data active = potency below about 15 µM; inconclusive = mostly about 16 µM to 33 µM;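 note: potency is the fitted concentration of half-maximal effect; the screen sought inhibitors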
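Normal human glucocerebrosidase (0.2 nM final) was assayed with resorufin β-D-glucopyranoside (30 uM final) in 50mM citric acid/KH2PO4, 10mM sodium taurocholate, 0.01% tween-20, pH 5.9. Compounds were titrated; fluorescence (Ex 548, Em 600) read after 20 min at RT.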
4-MU autofl – qHTS Assay for Spectroscopic Profiling in 4-MU Spectral Region; compound autofluorescence, 340/450 nm, 4-MU equivalents; active compounds read high; max dye-equivalent concentration, M; hit rate 11% among 59,000; AID 589, 2007; in the data active = max dye-equivalent concentration above about 10 nM; inconclusive = mostly about 1.1 nM to 9.6 nM
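Compounds in 100 mM Tris, pH 8.0, incubated 15 min at room temperature, then fluorescence read at 340 nm excitation/450 nm emission. Signal converted to 4-MU dye-equivalent concentration using an on-plate six-point 4-MU standard curve.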
HADH2 inh – qHTS Assay for Inhibitors of HADH2 (Hydroxyacyl-Coenzyme A Dehydrogenase, Type II); recombinant HADH2, NADH fluorescence, beta-hydroxybutyryl-CoA; Potency, µM (doses to about 57.1 µM), for inactives: top-dose activity change, negative = inhibition, actives largely listed as inhibitors; hit rate 3.4% among 73,000; AID 886, 2007; 3-hydroxyacyl-CoA dehydrogenase type-2 (Homo sapiens), Q99714; note: potency is the fitted concentration of half-maximal effect; % is set by controls: 0 for no effect and ±100 for the full control effect; nearly all actives have a fitted effect of over 60% in size
Target sequence (Q99714 whole entry, looked up, one chain of several): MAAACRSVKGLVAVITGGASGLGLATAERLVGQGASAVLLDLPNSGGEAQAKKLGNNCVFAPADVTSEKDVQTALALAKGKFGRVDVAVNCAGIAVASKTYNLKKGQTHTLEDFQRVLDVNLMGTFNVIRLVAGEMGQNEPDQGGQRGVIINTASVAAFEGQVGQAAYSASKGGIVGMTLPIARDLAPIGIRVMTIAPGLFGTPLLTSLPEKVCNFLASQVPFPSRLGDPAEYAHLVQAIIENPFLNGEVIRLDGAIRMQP
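E. coli-expressed His-tagged HADH2 tested at 20 nM in alkaline Tris buffer (pH 9.0); oxidation of 90 uM beta-hydroxybutyryl-CoA with 1 mM NAD+ tracked fluorimetrically for 4 min.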
AID923 – qHTS Assay for Allosteric/Competitive Inhibitors of Caspase-1: Spectroscopic Profiling in AFC Spectral Region. compound fluorescence, AFC spectral region (405/520 nm). Potency, µM (titrated, usually from 57.5 µM), for the others: top-dose fluorescence increase, most hits filed as activators. hit rate 1.1% among 75,000. AID 923, 2007; note: potency is the fitted concentration of half-maximal effect; 0% is about no effect
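Compound autofluorescence profiled at 405 nm ex/520 nm em during kinetic caspase 1 run (50 nM enzyme, 5 uM Ac-WEHD-AFC, HEPES pH 7.5, 10 mM DTT). Titration up to 57 uM; baseline from regression intercept, normalized to AFC standard curve.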
The depositor's hits bear a star; ! = a repeat was not active; [ ] = remark or other dose. In the library only some 13% were active in any assay of this set; here they are far more common. Unless noted, calls come from the whole dose curve; as a rule, active = well fitted curve in the direction sought with a large enough effect; inconclusive = small, poorly fitted or top-dose-only effect, or another doubt; inactive = no such curve, though single readings can be large; an effect the other way counts as inactive or inconclusive.

For COc1ccc(S(=O)(=O)Nc2ccc(O)c3ccccc23)cc1 the results were HSD17B inhib 25µM*, A350 fluor inconclusive, GBA mod >77, 4-MU autofl inconclusive, HADH2 inh 1µM* and AID923 13%.
CN(C)c1ccc(C(=O)OCC(=O)Nc2ccc(S(N)(=O)=O)cc2)cc1 was read as HSD17B inhib inconclusive, A350 fluor inactive, GBA mod inconclusive, 4-MU autofl inactive, HADH2 inh -15% and AID923 -2%.
For O=C(NC1CCCCC1)c1sc(=S)n2c1[nH]c(=O)c1ccccc12 the results were HSD17B inhib 13µM*, A350 fluor inactive, GBA mod >77, 4-MU autofl inactive, HADH2 inh 4µM* and AID923 0%.
C=CC(=O)OCCCC was read as HSD17B inhib -2%, HADH2 inh 2% and AID923 -2%.
Screening CCOC(=O)C1CCN(S(=O)(=O)c2cccc(-c3cn4cccnc4n3)c2)CC1 returned HSD17B inhib 25µM*, A350 fluor 2.2e-06M*, GBA mod >77, 4-MU autofl 1.5e-06M*, HADH2 inh 7.9µM* and AID923 1%.
`c1ccc(C2=NN[C@@H]3c4ccccc4-c4ccccc4N3C2)cc1` gave HSD17B inhib 3%[11.4 µM], A350 fluor inconclusive, 4-MU autofl inconclusive, HADH2 inh -5%[11.4 µM] and AID923 -2%[11.5 µM].
`CCOc1cc(C2c3c(oc4cc(C)c(Cl)cc4c3=O)C(=O)N2Cc2ccco2)ccc1O` (stereo not given) gave HSD17B inhib inconclusive, A350 fluor 9e-08M*, GBA mod >77, 4-MU autofl 1e-07M*, HADH2 inh inconclusive and AID923 1%.
Screening COc1cccc(NC(=O)c2oc3ccccc3c2NC(=O)c2ccc3c(c2)OCO3)c1 returned HSD17B inhib 32µM*, A350 fluor 1.5e-07M*, GBA mod >77, 4-MU autofl 1.8e-07M*, HADH2 inh -21% and AID923 1%.
For CCN(CC)CCOc1cc2c(nn1)Oc1ccccc1N2C the results were HSD17B inhib 25µM*, A350 fluor 1.2e-06M*, GBA mod >77, 4-MU autofl 8.4e-07M*, HADH2 inh 79% and AID923 11%.
For COc1ccc(OC)c(C(=O)CSc2nc3c(c(=O)n(C)c(=O)n3C)n2C(C)C)c1 the results were HSD17B inhib 2%, A350 fluor inactive, GBA mod >77, 4-MU autofl inactive, HADH2 inh -8% and AID923 0%.
`Oc1cc2ccccc2cc1-c1n[nH]c(=S)o1` gave HSD17B inhib 25µM*, A350 fluor 1.7e-08M*, GBA mod 12*, 4-MU autofl 1.9e-08M*, HADH2 inh 10µM* and AID923 0%.
COc1ccccc1Nc1nc(N)nc(CN2CCOCC2)n1 was read as HSD17B inhib 4%, HADH2 inh 2% and AID923 2%.
CCOc1ccc2nc(COC(=O)c3ccco3)c(C(C)=O)[n+]([O-])c2c1 was read as HSD17B inhib -2%, A350 fluor inactive, GBA mod >77, 4-MU autofl inactive, HADH2 inh 8% and AID923 2%.
O=C(Cn1cnc2c(nnn2Cc2ccc(F)cc2)c1=O)NCC1CCCO1 (stereo not given) was read as HSD17B inhib 8%, A350 fluor inactive, GBA mod >77, 4-MU autofl inactive, HADH2 inh 3% and AID923 -2%.
CCOC(=O)C1CCN(Cc2c(O)ccc3ccccc23)CC1 was read as HSD17B inhib inconclusive, A350 fluor 9.3e-08M*, GBA mod >77, 4-MU autofl 8.5e-08M*, HADH2 inh -5% and AID923 1%.
For Cn1c(=O)c(-c2ccc(Cl)cc2)nc2cnc(Nc3ccccc3)nc21 the results were HSD17B inhib 2%, A350 fluor inactive, 4-MU autofl inactive, HADH2 inh 7% and AID923 9%.
For CCC(=O)Nc1ccccc1C(=O)OCC(=O)Nc1ccc(S(N)(=O)=O)cc1 the results were HSD17B inhib 32µM*, A350 fluor inactive, GBA mod >77, 4-MU autofl inactive, HADH2 inh -8% and AID923 1%.
For COc1cccc(N2CCN(Cc3nc(N)nc(Nc4ccccc4OC)n3)CC2)c1 the results were HSD17B inhib 0%, A350 fluor 1.3e-08M*, GBA mod 3.9*, 4-MU autofl 1.1e-08M*, HADH2 inh 11% and AID923 2%.
Cc1ccc(C)n1-c1cccc(C(=O)O)c1 was read as HSD17B inhib 32µM*, A350 fluor inconclusive, GBA mod >77, 4-MU autofl inactive, HADH2 inh inconclusive and AID923 3%.
For O=C(NCCCCN1CCCC1)c1ccc(-n2c(=O)c(=O)[nH]c3ccccc32)cc1 the results were HSD17B inhib 8%, HADH2 inh 7% and AID923 4%.
For COc1ccc2c(c1)C1(Nc3ccccc3-c3nc4ccccc4n31)C(=O)N2 (stereo not given) the results were HSD17B inhib -6%, A350 fluor inconclusive, GBA mod >77, 4-MU autofl inactive, HADH2 inh -2% and AID923 -1%.
Screening CCCc1[nH]nc2c1C(c1cc(OC)cc(OC)c1)C(C#N)=C(N)O2 (stereo not given) returned HSD17B inhib -12%, A350 fluor inactive, GBA mod >77, 4-MU autofl inactive, HADH2 inh 1% and AID923 -2%.
CCOC(=O)C1Cc2c([nH]c3ccccc23)C(C)N1 (stereo not given) was read as A350 fluor inconclusive and 4-MU autofl inactive.
For O=C(O)c1cccc(N2CCCC2)c1 the results were HSD17B inhib 25µM*, A350 fluor 1e-07M*, GBA mod >77, 4-MU autofl 1.3e-07M*, HADH2 inh 32µM* and AID923 3%.
Screening Cc1cc(NCc2ccccc2Cl)n2nnnc2n1 returned HSD17B inhib 25µM*, A350 fluor inconclusive, GBA mod >77, 4-MU autofl inconclusive, HADH2 inh 8% and AID923 2%.
Screening COc1ccc2c(c1)C1(Nc3ccccc3-c3nc4ccccc4n31)C(=O)N2C (stereo not given) returned HSD17B inhib inconclusive, A350 fluor 2.8e-08M*, GBA mod >77, 4-MU autofl 2.1e-08M*, HADH2 inh 5% and AID923 3%.

High-throughput results as filed in PubChem BioAssay.
